Assay results: PubChem BioAssay (NCI)
The panel holds about 83,000 compounds, 20% with a hit somewhere; the sample as a whole holds those more often.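 Method: cells in 96-well plates; compound added at one concentration; 48 h incubation; percent growth measured; values under 10 scored active.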 A number with no mark means an inactive call. Active and inactive are the calls of the source.

test system: SW-620 colon; experiment: NCI-60 one-dose screen, 48 h (100 = growth as untreated, 0 = no growth, -100 = all killed); settings: 10 µM unless noted

Compound | growth
O=C1OC(c2ccccc2)=N/C1=C\c1ccc([N+](=O)[O-])cc1 | 92.4%
CC(Br)C(Br)c1cc2c(cc1Br)OCO2 (stereo not given) | 109%
COc1ncc(-c2ccc3ncnc(Nc4cccc(Cl)c4)c3c2)cc1NS(=O)(=O)CCN1CCOCC1 | 29.5%
CCCCC[C@@H]1Cc2cc(O)c(C(=O)O)c3c2[C@H](C[C@@]2(CCCO2)O3)O1 | 111%
CC(C)C[C@H](NC(=O)[C@@H](Cc1ccccc1)n1ccc(Nc2ccccc2)cc1=O)B(O)O | -10.4% (active)
N#CC1=C(N)n2nc(-c3ccncc3)nc2NC1c1cccc2ccccc12 (stereo not given) | 100%
O=c1cc(C2NCCc3c2[nH]c2ccccc32)c2c(ccc3ccccc32)o1 (stereo not given) | 59.6%
CC(C)CCC[C@@H](C)[C@H]1CC[C@H]2[C@@H]3CC[C@H]4C/C(=N/O)CC[C@]4(C)[C@H]3CC[C@]12C | 97.9%
COc1ccc(/C=C/C(=O)c2cccc(B(O)O)c2)cc1O | 9.61% (active)
O=c1oc2c([nH]c3ccc4ccccc4c32)c2ccccc12 | 98.3%
O=C(NCCc1c[nH]c2ccccc12)C1Cc2ccccc2CN1C(=O)c1ccco1 (stereo not given) | 103%
CC/C=C\C[C@H]1C/C=C2/C(=O)C(Cl)=C[C@@H]2C/C=C\CCCC(=O)O1 | -74.8% (active)
O=C(Nc1ccc(F)cc1)c1cc([N+](=O)[O-])ccc1O | 76.5%
CCN(CC)CCSc1c2ccc(Cl)cc2nc2ccc(OC)cc12 | 4.29% (active)
O=[N+]([O-])c1ccc(S(=O)(=O)N2CCN(c3ccnc4cc(Cl)ccc34)CC2)c([N+](=O)[O-])c1 | 40.5%
N#Cc1ccc(NC(=O)c2ccc3cccnc3c2O)cc1 | 23.1%
CCCCCCc1nc2c(c(C)nn2-c2ccccc2)c2c1CCCCC2 | 101%
Nc1nc(N)c2nc(CNc3ccc(C(=O)CC(CCC(=O)O)C(=O)O)cc3)cnc2n1 (stereo not given) | 25.7%
Nc1nc(Cl)c2c(ncn2Cc2ccc(CCl)cc2)n1 | 93.3%
CCOc1ccc(/C=C/C=N/NC(N)=S)cc1 | 87.2%
COc1cc(/C=C/C(=O)c2ccccc2O)ccc1OCCCOc1cc2c(cc1OC)C(=O)N1CCC[C@H]1C=N2 | 5.6% (active)
COc1cc(NS(C)(=O)=O)ccc1Nc1c2ccc([N+](=O)[O-])cc2nc2c(C)cccc12 | 18.8%
CCN(C(=O)c1cc2ccccc2[nH]1)[C@H]1CCC[C@@H](NCc2ccc(OC)cc2)C1 | 91.2%
COc1ccc(/C=C/C(=O)c2ccc(B(O)O)cc2)cc1O | 28.5%
Clc1ccc2c(c1)NC1(CCSc3ccccc31)n1nccc1-2 (stereo not given) | 102%
O=C1NC(Cc2c[nH]c3ccccc23)C(=O)N1Cc1ccc(Cl)cc1 (stereo not given) | 98.4%
CCCCCCCCCCC/C=C\C[C@H](O)C/C=C1/C(=O)C=C[C@@H]1C/C=C\CCCC(=O)OC | 3.33% (active)

test system: MCF7 breast; experiment: as above; settings: 10 µM unless noted

Compound | growth
O=S(=O)(NCCCNc1nccc(-c2c(-c3ccc(F)c(O)c3)nc3sccn23)n1)c1ccc(Cl)cc1 | 77.2%
Nc1ccc(S(=O)(=O)c2ccc(Cl)cc2)cc1 | 99.3%
O=C1OC(c2ccccc2)=N/C1=C\c1ccc([N+](=O)[O-])cc1 | 103%
CC(Br)C(Br)c1cc2c(cc1Br)OCO2 (stereo not given) | 93.9%
COc1ncc(-c2ccc3ncnc(Nc4cccc(Cl)c4)c3c2)cc1NS(=O)(=O)CCN1CCOCC1 | 7.16% (active)
CCCCC[C@@H]1Cc2cc(O)c(C(=O)O)c3c2[C@H](C[C@@]2(CCCO2)O3)O1 | 102%
CC(C)C[C@H](NC(=O)[C@@H](Cc1ccccc1)n1ccc(Nc2ccccc2)cc1=O)B(O)O | 21.1%
N#CC1=C(N)n2nc(-c3ccncc3)nc2NC1c1cccc2ccccc12 (stereo not given) | 80.5%
O=c1cc(C2NCCc3c2[nH]c2ccccc32)c2c(ccc3ccccc32)o1 (stereo not given) | 81.8%
CC(C)CCC[C@@H](C)[C@H]1CC[C@H]2[C@@H]3CC[C@H]4C/C(=N/O)CC[C@]4(C)[C@H]3CC[C@]12C | 103%
COc1ccc(/C=C/C(=O)c2cccc(B(O)O)c2)cc1O | 24.3%
O=c1oc2c([nH]c3ccc4ccccc4c32)c2ccccc12 | 73.7%
O=C(NCCc1c[nH]c2ccccc12)C1Cc2ccccc2CN1C(=O)c1ccco1 (stereo not given) | 90.3%
CC/C=C\C[C@H]1C/C=C2/C(=O)C(Cl)=C[C@@H]2C/C=C\CCCC(=O)O1 | -40.4% (active)
C/C(=N\NC(=O)CC#N)c1cc2cc(Cl)ccc2o1 | 72.2%
O=C(Nc1ccc(F)cc1)c1cc([N+](=O)[O-])ccc1O | 61.5%
CCN(CC)CCSc1c2ccc(Cl)cc2nc2ccc(OC)cc12 | 33.8%
O=[N+]([O-])c1ccc(S(=O)(=O)N2CCN(c3ccnc4cc(Cl)ccc34)CC2)c([N+](=O)[O-])c1 | 52.7%
O=[N+]([O-])c1c(S(=O)(=O)O)cc2cc(S(=O)(=O)O)ccc2c1[N+](=O)[O-] | 97.7%

Compound | growth
Clc1nc(Cl)c2ncn(C/C=C/Cn3cnc4c(Cl)nc(Cl)nc43)c2n1 | 38.3%
CC(C)C[C@H](NC(=O)Cn1ccc(NCc2ccccc2)cc1=O)B(O)O | 28.9%
N#Cc1ccc(NC(=O)c2ccc3cccnc3c2O)cc1 | 15.8%
CCCCCCc1nc2c(c(C)nn2-c2ccccc2)c2c1CCCCC2 | 107%
Nc1nc(N)c2nc(CNc3ccc(C(=O)CC(CCC(=O)O)C(=O)O)cc3)cnc2n1 (stereo not given) | 22.8%
Nc1nc(Cl)c2c(ncn2Cc2ccc(CCl)cc2)n1 | 72.5%
CCOc1ccc(/C=C/C=N/NC(N)=S)cc1 | 43.5%
COc1cc(/C=C/C(=O)c2ccccc2O)ccc1OCCCOc1cc2c(cc1OC)C(=O)N1CCC[C@H]1C=N2 | -15.1% (active)
CC(CCc1ccccc1)NC(=O)c1n[nH]c(=O)c2ccccc12 (stereo not given) | 90.7%
COc1cc(-c2nc(-c3nc4ccccc4[nH]3)cc3c2[nH]c2ccccc23)cc(OC)c1OC | 42.6%
O=C(/C=C/CN1CCOCC1)Nc1cc2c(Nc3ccc(F)c(Cl)c3F)ncnc2cc1OCCOC(F)F | 60.7%
COc1cc(NS(C)(=O)=O)ccc1Nc1c2ccc([N+](=O)[O-])cc2nc2c(C)cccc12 | 15.6%
O=S(=O)(NCCCNc1cc(-c2cn(-c3ccccc3)nc2-c2cccc(O)c2)ccn1)c1cccc2ccccc12 | 15.8%
O=c1[nH]c(-c2cn(-c3ccc(Cl)cc3)nn2)nc2ccccc12 | 99.8%
CCN(C(=O)c1cc2ccccc2[nH]1)[C@H]1CCC[C@@H](NCc2ccc(OC)cc2)C1 | 84%
COc1ccc(/C=C/C(=O)c2ccc(B(O)O)cc2)cc1O | 20.2%
Clc1ccc2c(c1)NC1(CCSc3ccccc31)n1nccc1-2 (stereo not given) | 102%
O=C1NC(Cc2c[nH]c3ccccc23)C(=O)N1Cc1ccc(Cl)cc1 (stereo not given) | 98%
CCCCCCCCCCC/C=C\C[C@H](O)C/C=C1/C(=O)C=C[C@@H]1C/C=C\CCCC(=O)OC | 10.8%
